{
  "source": "PubChem BioAssay (NCI)",
  "assay_in_all_cases": "NCI-60 one-dose screen, 48 h (100 = growth as untreated, 0 = no growth, -100 = all killed)",
  "conditions_in_all_cases": "10 µM unless noted",
  "key": {"EKVX NSCLC": {"system": "EKVX NSCLC"}, "SN12C renal": {"system": "SN12C renal"}, "UO-31 renal": {"system": "UO-31 renal"}, "TK-10 renal": {"system": "TK-10 renal"}, "ACHN renal": {"system": "ACHN renal"}, "CAKI-1 renal": {"system": "CAKI-1 renal"}, "A498 renal": {"system": "A498 renal"}, "CCRF-CEM leukemia": {"system": "CCRF-CEM leukemia"}, "MOLT-4 leukemia": {"system": "MOLT-4 leukemia"}},
  "note": "This is part of a sample that, as a whole, favours compounds with a hit. Of some 83,000 tested, about 20% had one in any assay.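 Note: values are percent growth. 100 is the growth of untreated cells, values between 100 and 0 indicate rising inhibition; between -100 and 0 indicates cell death.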 A number with no mark means an inactive call. Calls of active or inactive are those of the source. Rule for the calls: active = growth percent below 10; inactive = the rest.",
  "data": [
    {"smiles": "O=C1NC(=O)C(Cc2ccc(OCc3ccc(-c4cc(F)c(F)c(F)c4)cc3)cc2)S1", "note": "(centres undefined)", "values": [
      {"measurement": "growth", "setting": "EKVX NSCLC", "result": 80.9, "unit": "%"},
      {"measurement": "growth", "setting": "SN12C renal", "result": 80.1, "unit": "%"},
      {"measurement": "growth", "setting": "UO-31 renal", "result": 64.5, "unit": "%"},
      {"measurement": "growth", "setting": "TK-10 renal", "result": 100, "unit": "%"},
      {"measurement": "growth", "setting": "ACHN renal", "result": 83.9, "unit": "%"},
      {"measurement": "growth", "setting": "CAKI-1 renal", "result": 53.9, "unit": "%"},
      {"measurement": "growth", "setting": "A498 renal", "result": 95.5, "unit": "%"},
      {"measurement": "growth", "setting": "CCRF-CEM leukemia", "result": 80.4, "unit": "%"},
      {"measurement": "growth", "setting": "MOLT-4 leukemia", "result": 76.8, "unit": "%"}
    ]},
    {"smiles": "Cc1cccc([N+](=O)[O-])c1I", "values": [
      {"measurement": "growth", "setting": "EKVX NSCLC", "result": 95.4, "unit": "%"},
      {"measurement": "growth", "setting": "SN12C renal", "result": 107, "unit": "%"},
      {"measurement": "growth", "setting": "UO-31 renal", "result": 85.1, "unit": "%"},
      {"measurement": "growth", "setting": "TK-10 renal", "result": 113, "unit": "%"},
      {"measurement": "growth", "setting": "ACHN renal", "result": 105, "unit": "%"},
      {"measurement": "growth", "setting": "CAKI-1 renal", "result": 100, "unit": "%"},
      {"measurement": "growth", "setting": "A498 renal", "result": 93, "unit": "%"},
      {"measurement": "growth", "setting": "CCRF-CEM leukemia", "result": 87.2, "unit": "%"},
      {"measurement": "growth", "setting": "MOLT-4 leukemia", "result": 122, "unit": "%"}
    ]},
    {"smiles": "Oc1cc(Nc2ccnc3cc(Cl)ccc23)c2ncccc2c1", "values": [
      {"measurement": "growth", "setting": "EKVX NSCLC", "result": 98.5, "unit": "%"},
      {"measurement": "growth", "setting": "SN12C renal", "result": 79.3, "unit": "%"},
      {"measurement": "growth", "setting": "UO-31 renal", "result": 44.4, "unit": "%"},
      {"measurement": "growth", "setting": "TK-10 renal", "result": 109, "unit": "%"},
      {"measurement": "growth", "setting": "ACHN renal", "result": 71.1, "unit": "%"},
      {"measurement": "growth", "setting": "CAKI-1 renal", "result": 86.2, "unit": "%"},
      {"measurement": "growth", "setting": "A498 renal", "result": 100, "unit": "%"},
      {"measurement": "growth", "setting": "CCRF-CEM leukemia", "result": 67.9, "unit": "%"},
      {"measurement": "growth", "setting": "MOLT-4 leukemia", "result": 68.9, "unit": "%"}
    ]},
    {"smiles": "CCN1c2ccccc2C(Cl)(c2ccc(N(C)C)cc2)c2ccccc21", "values": [
      {"measurement": "growth", "setting": "EKVX NSCLC", "result": 69.1, "unit": "%"},
      {"measurement": "growth", "setting": "SN12C renal", "result": 46.1, "unit": "%"},
      {"measurement": "growth", "setting": "UO-31 renal", "result": 57.6, "unit": "%"},
      {"measurement": "growth", "setting": "TK-10 renal", "result": 62.8, "unit": "%"},
      {"measurement": "growth", "setting": "ACHN renal", "result": 72.7, "unit": "%"},
      {"measurement": "growth", "setting": "CAKI-1 renal", "result": 62.9, "unit": "%"},
      {"measurement": "growth", "setting": "A498 renal", "result": 135, "unit": "%"},
      {"measurement": "growth", "setting": "CCRF-CEM leukemia", "result": 17, "unit": "%"},
      {"measurement": "growth", "setting": "MOLT-4 leukemia", "result": 65.6, "unit": "%"}
    ]},
    {"smiles": "CCCCCCCCCCCCNC(=S)N/N=C/c1ccccc1O", "values": [
      {"measurement": "growth", "setting": "EKVX NSCLC", "result": 89.1, "unit": "%"},
      {"measurement": "growth", "setting": "SN12C renal", "result": 69.4, "unit": "%"},
      {"measurement": "growth", "setting": "UO-31 renal", "result": 37.6, "unit": "%"},
      {"measurement": "growth", "setting": "TK-10 renal", "result": 128, "unit": "%"},
      {"measurement": "growth", "setting": "ACHN renal", "result": 77.1, "unit": "%"},
      {"measurement": "growth", "setting": "CAKI-1 renal", "result": 65.4, "unit": "%"},
      {"measurement": "growth", "setting": "A498 renal", "result": 94.3, "unit": "%"},
      {"measurement": "growth", "setting": "CCRF-CEM leukemia", "result": 46.1, "unit": "%"},
      {"measurement": "growth", "setting": "MOLT-4 leukemia", "result": 52.4, "unit": "%"}
    ]},
    {"smiles": "COc1ccc(-c2cc(-c3ccc(Cl)cc3)nc(NCCCCNc3ccnc4cc(Cl)ccc34)n2)cc1", "values": [
      {"measurement": "growth", "setting": "EKVX NSCLC", "result": 77.3, "unit": "%"},
      {"measurement": "growth", "setting": "SN12C renal", "result": 77.1, "unit": "%"},
      {"measurement": "growth", "setting": "UO-31 renal", "result": 35.5, "unit": "%"},
      {"measurement": "growth", "setting": "TK-10 renal", "result": 107, "unit": "%"},
      {"measurement": "growth", "setting": "ACHN renal", "result": 91.8, "unit": "%"},
      {"measurement": "growth", "setting": "CAKI-1 renal", "result": 64.3, "unit": "%"},
      {"measurement": "growth", "setting": "A498 renal", "result": "3.15% (active)"},
      {"measurement": "growth", "setting": "CCRF-CEM leukemia", "result": "7.63% (active)"},
      {"measurement": "growth", "setting": "MOLT-4 leukemia", "result": "3.22% (active)"}
    ]},
    {"smiles": "NNC(=O)c1ccc(C(=O)NN)cc1", "values": [
      {"measurement": "growth", "setting": "SN12C renal", "result": 109, "unit": "%"},
      {"measurement": "growth", "setting": "UO-31 renal", "result": 87.1, "unit": "%"},
      {"measurement": "growth", "setting": "TK-10 renal", "result": 105, "unit": "%"},
      {"measurement": "growth", "setting": "ACHN renal", "result": 111, "unit": "%"},
      {"measurement": "growth", "setting": "CAKI-1 renal", "result": 105, "unit": "%"},
      {"measurement": "growth", "setting": "A498 renal", "result": 70.2, "unit": "%"},
      {"measurement": "growth", "setting": "CCRF-CEM leukemia", "result": 94.4, "unit": "%"},
      {"measurement": "growth", "setting": "MOLT-4 leukemia", "result": 130, "unit": "%"}
    ]},
    {"smiles": "C#C[C@]1(O)CC[C@H]2[C@@H]3CC=C4c5nc(Nc6ccccn6)sc5CC[C@]4(C)[C@H]3CC[C@@]21C", "values": [
      {"measurement": "growth", "setting": "EKVX NSCLC", "result": "2.77% (active)"},
      {"measurement": "growth", "setting": "SN12C renal", "result": 32.1, "unit": "%"},
      {"measurement": "growth", "setting": "UO-31 renal", "result": "-24.4% (active)"},
      {"measurement": "growth", "setting": "TK-10 renal", "result": 12.3, "unit": "%"},
      {"measurement": "growth", "setting": "ACHN renal", "result": 21.6, "unit": "%"},
      {"measurement": "growth", "setting": "CAKI-1 renal", "result": "-37.6% (active)"},
      {"measurement": "growth", "setting": "A498 renal", "result": "-49% (active)"},
      {"measurement": "growth", "setting": "CCRF-CEM leukemia", "result": "0.227% (active)"},
      {"measurement": "growth", "setting": "MOLT-4 leukemia", "result": "-11.8% (active)"}
    ]},
    {"smiles": "Fc1cc2[nH]ncc2c2c3c(c(-c4cn[nH]c4)nc12)CCCC3", "values": [
      {"measurement": "growth", "setting": "EKVX NSCLC", "result": 13.1, "unit": "%"},
      {"measurement": "growth", "setting": "SN12C renal", "result": "7.63% (active)"},
      {"measurement": "growth", "setting": "UO-31 renal", "result": "-13.7% (active)"},
      {"measurement": "growth", "setting": "TK-10 renal", "result": 20, "unit": "%"},
      {"measurement": "growth", "setting": "ACHN renal", "result": "1.61% (active)"},
      {"measurement": "growth", "setting": "CAKI-1 renal", "result": "2.83% (active)"},
      {"measurement": "growth", "setting": "A498 renal", "result": "-56.5% (active)"},
      {"measurement": "growth", "setting": "CCRF-CEM leukemia", "result": "7.75% (active)"},
      {"measurement": "growth", "setting": "MOLT-4 leukemia", "result": "2.1% (active)"}
    ]},
    {"smiles": "C#C[C@]1(O)CC[C@H]2[C@@H]3CC=C4c5nc(Nc6ncccn6)sc5CC[C@]4(C)[C@H]3CC[C@@]21C", "values": [
      {"measurement": "growth", "setting": "EKVX NSCLC", "result": 43.6, "unit": "%"},
      {"measurement": "growth", "setting": "SN12C renal", "result": 82.8, "unit": "%"},
      {"measurement": "growth", "setting": "UO-31 renal", "result": 83.4, "unit": "%"},
      {"measurement": "growth", "setting": "TK-10 renal", "result": 77.3, "unit": "%"},
      {"measurement": "growth", "setting": "ACHN renal", "result": 60.7, "unit": "%"},
      {"measurement": "growth", "setting": "CAKI-1 renal", "result": 58.6, "unit": "%"},
      {"measurement": "growth", "setting": "A498 renal", "result": 34.4, "unit": "%"},
      {"measurement": "growth", "setting": "CCRF-CEM leukemia", "result": 48.6, "unit": "%"},
      {"measurement": "growth", "setting": "MOLT-4 leukemia", "result": "2.75% (active)"}
    ]}
  ]
}
